Consider 18 compounds from PubChem BioAssay AID1523 (The Scripps Research Institute Molecular Screening Center, 2009).

Some of the results follow. Calls of active or inactive are those of the source. No stated cut-off is given here; in the data, active means activation above about 12%; inactive means the rest.

The target of this experiment is Sphingosine 1-phosphate receptor 4 (Homo sapiens) (UniProt O95977). In words: S1P4 receptor agonists, retest, confirmation, cell-based, high throughput (AID 1523).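 Further: 0% = vehicle and 100% = full reference agonist response.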 Particulars: S1P4 agonist cell-based reporter assay; at 4.98 µM; stronger effect = higher value.
Sphingosine 1-phosphate receptor 4 (Homo sapiens), sequence (O95977 whole entry, looked up): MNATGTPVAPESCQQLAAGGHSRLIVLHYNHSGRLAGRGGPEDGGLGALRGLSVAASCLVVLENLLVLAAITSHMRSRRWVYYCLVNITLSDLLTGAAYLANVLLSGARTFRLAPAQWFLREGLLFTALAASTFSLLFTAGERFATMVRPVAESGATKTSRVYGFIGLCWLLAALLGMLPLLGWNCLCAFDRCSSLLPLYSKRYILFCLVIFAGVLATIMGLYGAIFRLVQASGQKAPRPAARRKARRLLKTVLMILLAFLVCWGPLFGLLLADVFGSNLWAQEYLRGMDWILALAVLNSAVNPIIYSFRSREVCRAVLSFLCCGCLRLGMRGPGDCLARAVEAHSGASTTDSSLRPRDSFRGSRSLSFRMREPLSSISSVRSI
For `O=C(CSc1ccc(-c2ccc(F)cc2)nn1)Nc1ccc2c(c1)OCCO2`, the activation is -1.49% (inactive). To `CNC(=O)c1[nH]cnc1C(=O)N[C@@H](CC(C)C)C(=O)OCc1ccccc1` belongs 48% (active). To `CC(=O)Nc1ccccc1NC(=O)c1cc(C)cc(C)c1` belongs -2.02% (inactive).

For `CCOc1ccc(-c2nnc(-c3ccco3)o2)cc1`, the activation is -1% (inactive). For `CC(C)C(c1nnnn1C(C)(C)C)N1CCN(Cc2cccnc2)CC1` (stereo not drawn), the activation was -2.62% (inactive). As for `C=CCn1c(SCn2nnc3ccccc3c2=O)nnc1-c1ccc(Cl)cc1`, the activation was -1.29% (inactive). `CCn1c(CNC(=O)c2ccc(OC)c(OC)c2)nnc1SCC(=O)Nc1ccccc1`: the activation is -2.38% (inactive). The same measure for `CC1CCCC(NC(=O)COC(=O)[C@@H]2CC(O)CN2S(=O)(=O)c2ccc3c(c2)OCCO3)C1C` (stereo partly drawn): -1.06% (inactive); for `CC(=O)Nc1ccc(SCC(=O)Nc2ccccc2Oc2ccccc2)cc1`: -3.24% (inactive).

In the case of `O=[N+]([O-])c1cccc(Nc2c3ccccc3nc3ccccc23)c1`, the activation is 6.3% (inactive). On to `O=C(CSc1nnc(Nc2ccccc2)s1)Nc1cccnc1Cl`, for which the activation is -0.71% (inactive). On to `CCCCCNC(=O)c1cccnc1SCC(=O)Nc1ccccc1OC`, for which the activation is -2.09% (inactive). To `COc1ccc(-n2c(C)cc(C(=O)CN3C(=O)NC4(CCc5ccccc54)C3=O)c2C)cc1` (stereo not drawn) belongs -1.26% (inactive); to `COc1ccc(C2CC(c3cccs3)=NN2c2ccccc2)cc1` (stereo not drawn), 23.1% (active); to `N/C(=N\OC(=O)Cc1ccc([N+](=O)[O-])cc1)c1ccccn1`, -3.04% (inactive). The same measure for `Cc1cc(C)nc(N(C#N)CC(=O)Nc2ccccc2)n1`: -0.69% (inactive); for `O=C(CSc1nncn1-c1cccnc1)N1CCOCC1`: -1.73% (inactive). The same measure for `COc1ccc(N2C(=O)C(Cc3ccccc3)NC2=S)cc1` (stereo not drawn): -1.44% (inactive).
